Molecules are shown by their SMILES. Values joined by “and” are separate entries in the source; they are usually repeats but may differ in a detail not shown here. Identical values can stand only once.

For the assay, the system named is H9c2. Briefly: protection of cardiomyocytes from stress damage, SAR follow-up, cell-based, panel, H9c2 and HL-1, ATP luminescence, set 2 (AID 651871).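 Note: cells exposed to stressor for 2 h before ATP readout; reference of the scale not given here.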 The following applies: H9c2/HL-1 cardiomyocytes, 2-deoxyglucose stress, with 2-deoxyglucose; run 13, at 79 µM (top of the series).
In the case of `COc1ccc2nc(-c3cc(OC)c(OC)c(OC)c3)cc(C(=O)NCC(=O)Nc3ccc(C(C)=O)cc3)c2c1`, the activity (protection/inhibition) amounted to 86.7%.
`CCOC(=O)c1cccc(NC(=O)CNC(=O)c2cc(-c3cc(OC)c(OC)c(OC)c3)nc3ccccc23)c1`: the activity (protection/inhibition) was 92.9%.
Then `COc1ccc2c(c1OC)C(=O)N1c3ccccc3C(=O)N(Cc3cccc(Cl)c3Cl)C21` (stereo not drawn), with 81.4% and 89.7% and -5.69%.

These data come from PubChem BioAssay AID651871 (Sanford-Burnham Center for Chemical Genomics, 2012).
